Screening data as filed in PubChem BioAssay.
Hits are enriched below; roughly 21% of the tested compounds scored in any of these assays.
HCV inh: blocks hepatitis C virus | Huh7.5.1 HCVcc-Cre infection, luciferase reporter, 44 h | 3.4% of 340,000 active | AID 651820 | Potency, µM (highest dose often 41.8 µM), inactives show top-dose activity change, negative = inhibition, actives largely listed as inhibitors; further: potency means the concentration at half of the fitted maximal effect; on the % scale 0 is the no-effect control and ±100 the full control effect
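After 44 h co-culture of compound, cells and HCVcc-Cre (~0.5 moi), substrate is added for 15 min at room temperature and luciferase measured over 15 sec. Cells were seeded at 1,000/well and pre-cultured 4 h.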
CHX counter: counter-screen hit for Shiga toxin inhibitors, cycloheximide | max response, % | 12% of 300,000 active | cell reporter, cycloheximide protein synthesis inhibition counterscreen; in the data active means max response mostly above about 13%, no sharp cut-off; inactive means mostly below about 14%; further: read at 38.3 µM for the half of the compounds with a filed dose; 0% is about no effect
HCMV inh: human cytomegalovirus inhibition | HFF cells, HCMV-luciferase reporter, 72 h; stronger effect = lower value | activity change, negative = inhibition, % at 57.5 µM | 4.5% of 410,000 active; in the data active means activity change below about -60%; inconclusive means no clear call, values can overlap the other calls; inactive means above about -39%; further: on the % scale 0 is the no-effect control and ±100 the full control effect
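Two-dose cell screen: HFF monolayers treated with compounds and infected with luciferase-expressing HCMV at 1 PFU/cell, 72 h at 37C, then lysed for luciferase measurement.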
Shiga toxin inh: Shiga toxin inhibition; Vero cells, Shiga toxin protein synthesis inhibition reporter; inhibition, % at 38.7 µM; 9.2% of 290,000 active; AID 2315; in the data active means inhibition mostly above about 28%, no sharp cut-off; inactive means mostly below about 43%; further: 0% is about no effect
Pf growth 48h: P. falciparum growth inhibition at 48 hours (one generation); Potency, µM (top dose mostly 28.7 µM), for the others: at the top dose activity change, negative = inhibition, hits mostly inhibitors; P. falciparum luciferase growth in erythrocytes, 48 h; AID 504832; 5.9% of 310,000 active; further: potency means the concentration at half of the fitted maximal effect; on the % scale 0 is the no-effect control and ±100 the full control effect
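Luciferase-expressing parasites in RBCs, 2% Hct / 0.1% parasitemia final; RPMI 1640 + 0.5% Albumax; 37 C, 5% CO2, one generation; luminescence read-out, lower signal = inhibition.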
Pf growth 96h: P. falciparum growth inhibition at 96 hour, primary screen for plastid delayed-death inhibitors. P. falciparum luciferase reporter growth, 96 h. Potency, µM (titrated, usually from 28.7 µM), for inactives: top-dose activity change, negative = inhibition, hits mostly inhibitors. 6.9% of 320,000 active; further: potency means the concentration at half of the fitted maximal effect; on the % scale 0 is the no-effect control and ±100 the full control effect
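Erythrocytes infected with luciferase-expressing P. falciparum were dispensed at 2% hematocrit and 0.05% parasitemia (final), then incubated with compounds 96 hours at 37 C in 5% CO2. Luminescence after detection reagent addition reported growth.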
CLK4 cf ADPGlo: CLK4 (human) kinase inhibition, ADP-Glo confirmation; shares compounds with Pf growth 48h; recombinant Clk4, RS peptide, ADP-Glo luminescence; Potency, µM (highest dose often 80 µM), without a hit: at the top dose activity, negative = inhibition, actives largely listed as inhibitors; 80% of 65 active; AID 1969
Target sequence (Q9HAZ1 whole entry, looked up): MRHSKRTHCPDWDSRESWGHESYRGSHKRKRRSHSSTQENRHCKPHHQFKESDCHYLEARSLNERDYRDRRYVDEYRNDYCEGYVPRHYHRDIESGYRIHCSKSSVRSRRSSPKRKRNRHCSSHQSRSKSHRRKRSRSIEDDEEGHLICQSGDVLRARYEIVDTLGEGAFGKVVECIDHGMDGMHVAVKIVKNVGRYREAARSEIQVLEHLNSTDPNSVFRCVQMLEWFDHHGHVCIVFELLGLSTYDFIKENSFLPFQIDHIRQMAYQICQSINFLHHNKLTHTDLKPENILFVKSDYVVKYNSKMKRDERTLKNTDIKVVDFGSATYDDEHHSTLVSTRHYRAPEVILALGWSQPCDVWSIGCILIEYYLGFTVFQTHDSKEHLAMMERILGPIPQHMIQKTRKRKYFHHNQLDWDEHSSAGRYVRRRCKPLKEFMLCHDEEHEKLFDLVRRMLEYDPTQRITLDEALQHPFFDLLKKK
CLK4 cf ADP-FP: confirmation of human CDC-like kinase 4 (CLK4) inhibitors. shares compounds with Pf growth 48h. recombinant Clk4, ADP Transcreener FP, RS peptide. Potency, µM (doses to about 80 µM), inactives show top-dose activity, negative = inhibition, most hits filed as inhibitors. 70% of 65 active
* = called active by the depositor. Unless noted, the call rests on the fitted dose curve; in most records, active means well fitted curve in the direction sought with a large enough effect; inconclusive means small, poorly fitted or top-dose-only effect, or another doubt; inactive means no such curve, though single readings can be large; an effect the other way counts as inactive or inconclusive.

For CN1CCN(C(=S)Nc2ccc(Cl)cc2)CC1 the results were HCV inh -5.2%, CHX counter -3.0, HCMV inh -10.4, Shiga toxin inh 2.9, Pf growth 48h 6.0% and Pf growth 96h 16.4%.
Screening CN(Cc1ccco1)c1ncnc2ccc(-c3ccoc3)cc12 returned HCMV inh -4.6, Pf growth 48h inconclusive, Pf growth 96h inconclusive, CLK4 cf ADPGlo 0.251µM* and CLK4 cf ADP-FP 0.316µM*.
For Cc1ccc(S(=O)(=O)N[C@H](C(=O)N2CCC(C(=O)N[C@@H](CC(=O)O)C(=O)O)CC2)C(C)C)cc1 the results were HCV inh -2.1%, CHX counter -2.4, HCMV inh 72.8, Shiga toxin inh -2.7, Pf growth 48h -0.8% and Pf growth 96h -30.3%.
`O=C(Nc1ccc2c(c1)OCO2)N1CCN(c2ccccc2)CC1` gave HCV inh 5.4%, CHX counter 10.1, HCMV inh inconclusive, Shiga toxin inh 21.3, Pf growth 48h -5.6% and Pf growth 96h -10.6%.
For COc1ccc(NC(=O)CSc2nnc(Cc3ccc(C)cc3)c(=O)n2N)cc1OC the results were HCV inh 4.7%, HCMV inh -35.7, Pf growth 48h -1.5% and Pf growth 96h 0.1%.
`Cc1cc(OCC(=O)c2ccc(Br)cc2)ccc1N1C(=O)CCC1=O` gave HCV inh 10.4%, CHX counter 21.1, HCMV inh 38.3, Shiga toxin inh 39.1 and Pf growth 96h inconclusive.
c1cncc(-c2ccc3ncnc(NCc4cccs4)c3c2)c1 was read as HCMV inh -0.4, Pf growth 48h inconclusive, Pf growth 96h 9.28µM*, CLK4 cf ADPGlo 3.16µM* and CLK4 cf ADP-FP 7.08µM*.
`Cn1ccc2cc(-c3ccc4ncnc(NCc5cccc(F)c5)c4c3)ccc21` gave Pf growth 48h 8.28µM*, Pf growth 96h 3.7µM*, CLK4 cf ADPGlo inconclusive and CLK4 cf ADP-FP inconclusive.
C=CCNC(=O)N1CCCC(N2CCN(c3ccccc3OC)CC2)C1 (stereo not given) was read as HCV inh -14.2%, CHX counter -1.3, HCMV inh -31.4, Shiga toxin inh -6.0, Pf growth 48h 4.4% and Pf growth 96h 0.0%.
CN(Cc1ccco1)c1ncnc2ccc(-c3ccccc3Cl)cc12 was read as HCMV inh inconclusive, Pf growth 48h 9.28µM*, Pf growth 96h inconclusive, CLK4 cf ADPGlo 10µM* and CLK4 cf ADP-FP 15.8µM*.
`COc1cccc(-c2ccc3ncnc(NCc4cccs4)c3c2)c1` gave HCMV inh inconclusive, Pf growth 48h 9.28µM*, Pf growth 96h 4.15µM*, CLK4 cf ADPGlo 1µM* and CLK4 cf ADP-FP 1.12µM*.
Screening Cn1ccc2cc(-c3ccc4ncnc(NCc5cccnc5)c4c3)ccc21 returned Pf growth 48h 1.85µM*, Pf growth 96h 2.62µM*, CLK4 cf ADPGlo 10µM* and CLK4 cf ADP-FP 14.1µM*.
Screening COc1cc2[nH]c(=S)nc(NC3CCCC3)c2cc1OC returned CHX counter 1.1, Shiga toxin inh -8.1, Pf growth 48h inconclusive and Pf growth 96h 83.4%.
For c1ccc(-c2nnc(SCc3nnc(-c4cccs4)o3)o2)cc1 the results were HCV inh -7.0%, CHX counter 9.1, HCMV inh -37.1, Shiga toxin inh 19.5 and Pf growth 96h -10.1%.
`CCc1nc2ccc(C(=O)N3CCN(c4ccccc4F)CC3)cc2nc1CC` gave HCV inh 5.2%, CHX counter -0.6, HCMV inh 0.0, Shiga toxin inh -1.2, Pf growth 48h -7.2% and Pf growth 96h inconclusive.
For Cn1ccc2cc(-c3ccc4ncnc(NCc5cccs5)c4c3)ccc21 the results were HCMV inh -71.9*, Pf growth 48h 2.94µM*, Pf growth 96h 5.22µM*, CLK4 cf ADPGlo 14.1µM* and CLK4 cf ADP-FP inconclusive.
